# An excerpt weighted towards active compounds, which were near 3.3% of everything screened.
# NCF1 inh = p47phox (human) inhibition. P14598. p47phox/p22phox peptide binding, fluorescence polarization, 2 h. inhibition, % at 24.7 µM. actives 0.53% (n = 220,000). AID 1274;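 further: 0% = p47phox with labelled peptide and 100% = labelled peptide alone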
# Mcl-1 Bim block = human Bim-Mcl-1 interaction inhibition; Bead-based flow cytometry, Bim peptide-Mcl-1 binding; inhibition, % at 10 µM; Q07820; actives 0.1% (n = 190,000); in the data active means inhibition above about 40%;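 further: 0% = no compound tracer wells and 100% = peptide blocker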
# Target sequence (Q07820 whole entry, looked up): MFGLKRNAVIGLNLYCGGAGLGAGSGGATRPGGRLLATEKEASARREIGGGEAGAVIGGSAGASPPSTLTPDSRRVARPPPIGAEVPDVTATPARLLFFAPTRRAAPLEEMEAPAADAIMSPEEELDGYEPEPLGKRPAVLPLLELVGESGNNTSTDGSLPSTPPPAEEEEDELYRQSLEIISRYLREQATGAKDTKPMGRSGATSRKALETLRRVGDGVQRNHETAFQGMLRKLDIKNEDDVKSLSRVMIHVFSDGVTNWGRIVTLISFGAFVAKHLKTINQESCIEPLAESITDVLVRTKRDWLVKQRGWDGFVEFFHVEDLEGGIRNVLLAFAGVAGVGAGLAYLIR
# Mcl1-Noxa inh = disrupts binding of human Mcl-1 to Noxa peptide; Q07820; TR-FRET Mcl-1/Noxa peptide binding, 2 h; inhibition, % at 21.7 µM; actives 1.5% (n = 220,000); AID 1022;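 active means compounds that cut the protein-peptide binding signal by more than 50% relative to plate controls in a single-dose test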;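 further: His-tagged Mcl-1 with rhodamine Noxa BH3 peptide and terbium anti-His antibody; 0% = Mcl-1 plus Noxa peptide wells and 100% = peptide-only wells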
# eIF4E-4G inh = eIF4E/eIF4G interaction inhibition in translation initiation | P63073+Q04637 | TR-FRET eIF4E-eIF4GI(517-606) binding, 2 h | inhibition, % at 21.7 µM | actives 0.37% (n = 220,000);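 further: 0% = full FRET control wells and 100% = background wells lacking eIF4GI fragment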
# 14-3-3 Bad inh = disrupts binding of bovine 14-3-3 zeta to phospho-Bad peptide | TR-FRET 14-3-3zeta/Dy647-pBad peptide displacement, 1 h | inhibition, % at 21.7 µM | actives 0.71% (n = 220,000);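 active means inhibition above about 70%, limit read from the data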;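 further: 0% = full 14-3-3 plus peptide FRET controls and 100% = background without 14-3-3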
# Target sequence (P63103 whole entry, looked up): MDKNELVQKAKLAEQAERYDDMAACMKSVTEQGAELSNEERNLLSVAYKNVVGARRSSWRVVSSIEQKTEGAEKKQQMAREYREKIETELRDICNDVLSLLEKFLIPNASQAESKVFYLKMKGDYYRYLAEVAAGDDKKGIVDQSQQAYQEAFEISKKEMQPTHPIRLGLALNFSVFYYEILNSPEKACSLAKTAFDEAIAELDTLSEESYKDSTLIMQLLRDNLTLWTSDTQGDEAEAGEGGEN
# Mcl1-Bid inh = disrupts binding of human Mcl-1 to Bid peptide. TR-FRET Mcl-1/Bid-Dy647 peptide binding, 1536-well. actives 0.97% (n = 220,000). inhibition, % at 21.7 µM. Q07820. AID 1021;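 active means compounds that cut the binding signal by more than half at the single screening dose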;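 further: His-tagged Mcl-1 with europium anti-His antibody binding Bid BH3 peptide; 0% = Mcl-1 plus peptide wells and 100% = peptide-only wells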
# Active calls of the source: *; nt = no result shown; + = active, no number; ! = repeats disagree; [ ] = dose if it differs, or a comment.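 How the source made its calls, unless noted: active means inhibition above about 30% (limit read from the data); inactive means the rest.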
SMILES,NCF1 inh,Mcl-1 Bim block,Mcl1-Noxa inh,eIF4E-4G inh,14-3-3 Bad inh,Mcl1-Bid inh
CCCC(=O)Nc1cccc(C(=O)Nc2ccccc2OCC)c1,7,0,14,3,-1,-20
COC(C[C@H]1O[C@H]1[C@@H](O)[C@H](C)OCc1ccccc1)OC,-17,nt,0,1,-4,-22
N#Cc1c2nc3ccccc3nc2n2cc(NC(=O)c3ccc(F)cc3)ccc12,55*,12,111*,16,78*[fluorescence artefact?],86*
COC(=O)c1ccccc1NC(=O)c1cc(C2CC2)on1,-11,0,17,-1,8,-15
CCN(CC)C(=O)CSc1nnc(-c2cccnc2)n1CCc1ccccc1,15,3,61*,12,8,-3
O=C(CCn1cnc2ccccc2c1=O)Nc1cccc(Cl)c1Cl,3,-2,4,-1,-1,-34
CCC(C)(C)n1nnnc1CN(Cc1ccco1)Cc1cc2cc3c(cc2[nH]c1=O)OCO3,2,-1,1,nt,nt,-29
O=C(Nc1ccc2c(c1)OCCO2)c1c(F)cccc1F,-7,-1,-7,0,2,4
Cn1c(C(=O)NC2CC2)cc(=O)n(C)c1=O,-8,-1,1,2,-11,5
Cc1snc(SCC(=O)c2ccc([N+](=O)[O-])cc2)c1C#N,-1,-6,66*,8,2,-34
O=C(Cc1c(F)cccc1Cl)Nc1ccon1,-45,0,3,0,-5,83*
CCCS(=O)(=O)N1CCCC(C(=O)NCCc2ccc(Cl)cc2)C1 (centres undefined),-11,-2,0,-1,13,55*
COc1ccc(N/N=C(/C(C)=O)N2CCCc3ccccc32)cc1,0,nt,-1,6,-1,-14
Cc1cccc(NC2=C(NC(=O)c3ccccc3)C(=O)c3ccccc3C2=O)c1,11,-4,94*,-3,8,-1
CN(C)C=Nc1nonc1-c1ccccc1,-10,nt,0,1,-8,1
CC(C)(C)NC(=O)NC(=O)COC(=O)CCC1CCCC1,-9,nt,-8,-9,-3,-21
Cc1c(Br)c(=O)oc2c(Br)c(O)ccc12,-4,-1,16,1,1,-14
Clc1ccc(-c2csc(N/N=C/c3cccnc3)n2)c(Cl)c1,-7,-3,58*,0,6,42
Cc1ccc(C(C)C)c(OCC(O)CN2CCN(CCO)CC2)c1 (centres undefined),-14,1,32,4,50,53*
COc1ccc(C2CC(=O)c3cnc(Nc4cc(C)cc(C)c4)nc3C2)cc1 (centres undefined),-23,4,9,-6,76*,-9
COc1cc(/C=N/NC(=O)c2ccc(CSc3nncn3C)cc2)cc(OC)c1O,-13,0,55*,10,-12,-34
NC(=O)c1ccc(Nc2nnc(-c3ccc(O)cc3)c3ccccc23)cc1,-11,-4,52*,-3,25,13
Cc1ccc2nc(Cl)c(/C=N/NC(=O)[C@H]3C[C@@H]3c3ccccc3)cc2c1,31*,-3,6,4,-2,-2
COC(=O)c1c(-c2c(Cl)cccc2Cl)noc1C(=O)NN,2,nt,-1,3,-3,-54
CCCn1nc(C(=O)Nc2ccc(S(=O)(=O)Nc3nccs3)cc2)c2ccccc2c1=O,-56,-1,51*,0,8,-35
SMILES,NCF1 inh,Mcl-1 Bim block,Mcl1-Noxa inh,eIF4E-4G inh,14-3-3 Bad inh,Mcl1-Bid inh
C=CCNC(=S)N1CCN(Cc2ccccc2)CC1,1,2,27,2,65,7
COc1ccc2c(CC(=O)Nc3ccc(OC)nc3)coc2c1,35*,0,-8,0,-10,-23
CCCN1C(=O)C2(C(C(=O)c3ccc(C)o3)=C(O)C(=O)N2CCCOC)c2ccccc21 (centres undefined),-9,nt,18,96*,9,-7
CCCCC(c1nnnn1C1CCCC1)N1CCN(C2CCCC2)CC1 (centres undefined),-6,0,11,10,68,-3
COc1ccc(OCCNC(=O)c2ccccc2OCC(=O)Nc2ccc(NC(C)=O)cc2)cc1,-8,-1,16,2,10,-25
CC(C)(C)C(=O)NNc1nc(-c2ccccc2)c2cc(Br)ccc2n1,-8,-3,-4,5,8,97*
O=C(COC(=O)c1cncc(Br)c1)NCc1ccc(F)cc1,-10,0,7,2,-2,-24
Oc1ccc(C2Nc3cccc4cccc(c34)N2)c(O)c1,-16,7,103*,23,-13,19
Cc1cc(NC(=O)COC(=O)[C@@H](NS(=O)(=O)c2ccc(Br)cc2)C(C)C)no1,3,nt,-9,-9,2,-3
O=C(Nc1ccc([N+](=O)[O-])cc1)Nc1ccc(OC(F)F)c(Cl)c1,-45,-3,52*,-1,3,6
CN(CCN(C)C(C)(C)C)C(=O)C(c1ccccc1)c1ccccc1,-7,nt,21,-3,52,74*
COc1ccc(N2CSC3=C(C#N)C(c4cccs4)CC(=O)N3C2)cc1 (centres undefined),-11,-3,25,47*[fluorescence artefact?],65,-43
Cn1c(=O)c(Nc2ccc(O)cc2)c2c3c(cccc31)C(=O)c1ccccc1-2,6,0,66*,10,-13,-12
Cn1cccc1/C=N/N1CCN(c2ccccc2)CC1,-14,0,8,4,-11,-72
O=C(CSc1nnc(-c2ccco2)o1)c1ccccc1Cl,-10,0,20,0,8,-31
COC(=O)c1c(NC(=O)CN2C(=O)NC3(CCC(C(C)(C)C)CC3)C2=O)sc2c1CCCCC2 (centres undefined),-16,-4,-22,4,0,-45
O=S(=O)(NCC1CCCO1)c1ccc(S(=O)(=O)N(Cc2ccc(F)cc2)Cc2ccccn2)cc1 (centres undefined),-12,-2,5,-2,8,-12
O=C1OC(c2cccs2)=N/C1=C/c1ccc(-c2cccc(C(=O)O)c2)o1,-29,4,96*,36*,76*,79*
COc1ccc(Cn2c(=O)cc(N)n(-c3ccccc3C)c2=O)cc1,-5,nt,0,6,97*,0
C(=N\c1nc2ccccc2n1Cc1ccccc1)/c1cccs1,1,-1,20,-8,-3,51*
Cn1cccc1/C=C1\SC(=S)N(CC(=O)O)C1=O,-3,0,13,1,-1,-54

# Source: PubChem
